# SARS PLpro yeast = SARS-CoV PLP inhibition in yeast; S. cerevisiae expressing SARS-CoV PLpro, growth rescue; 330,000 compounds, 0.19% hits; Potency, µM (doses to about 32.9 µM), for the others: at the highest dose activity, positive = growth rescue, hits mostly activators; AID 485353; calls by dose curve; note: 0% is about no effect; nearly all actives have a fitted effect of over 55% in size
# AmpC inh no detg = AmpC beta-lactamase inhibition without detergent; Potency, µM (top dose mostly 57.1 µM), for inactives: at the highest dose activity change, negative = inhibition, usual class: inhibitors; P00811; 330,000 compounds, 0.52% hits; AmpC nitrocefin hydrolysis, absorbance 480 nm, 0.0001% Triton; AID 485341;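 note: plate controls were no compound for no effect and no enzyme for full effect; nearly all actives have a fitted effect of over 20% in size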
# Target sequence (P00811 whole entry, looked up): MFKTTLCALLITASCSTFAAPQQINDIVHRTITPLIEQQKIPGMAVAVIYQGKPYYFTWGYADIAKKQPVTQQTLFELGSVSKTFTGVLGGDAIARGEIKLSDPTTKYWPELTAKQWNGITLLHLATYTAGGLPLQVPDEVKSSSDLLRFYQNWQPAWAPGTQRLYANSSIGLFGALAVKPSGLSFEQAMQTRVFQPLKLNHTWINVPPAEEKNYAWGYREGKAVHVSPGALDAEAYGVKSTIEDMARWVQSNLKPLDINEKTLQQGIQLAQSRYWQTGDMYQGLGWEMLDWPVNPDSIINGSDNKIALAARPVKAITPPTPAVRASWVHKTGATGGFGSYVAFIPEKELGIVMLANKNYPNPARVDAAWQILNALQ
#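 20 mM phosphate pH 7.0 + 0.01% (detergent screen) or 0.0001% Triton X-100; 5.3 nM AmpC reagent; cpd preinc 15 min RT; nitrocefin (800 uM stock) to start; A480 q20 s × 4 min; Activity was normalised to no-enzyme and no-compound control wells.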
# AmpC inh detg = inhibitors of E. coli AmpC beta-lactamase with detergent | P00811 | AmpC hydrolysis of nitrocefin, absorbance 480 nm, 0.01% Triton | Potency, µM (highest dose often 114 µM), for inactives: at the top dose activity change, negative = inhibition, hits mostly inhibitors | 370,000 compounds, 0.041% hits | AID 485294;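 note: 0% = no-compound wells and -100% = no-enzyme wells; nearly all actives have a fitted effect of over 25% in size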
#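 20 mM phosphate pH 7.0 + 0.01% (detergent screen) or 0.0001% Triton X-100; 5.3 nM AmpC reagent; cpd preinc 15 min RT; nitrocefin (800 uM stock) to start; A480 q20 s × 4 min; Activity was normalised to no-enzyme and no-compound control wells.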
# Tb PYK inh = blocks Trypanosoma brucei pyruvate kinase; Q57TT1; TbPYK enzyme, Kinase-Glo Plus ATP luminescence, 45 min; Potency, µM (series often up to 76.8 µM), without a hit: at the top dose activity, negative = inhibition, most hits filed as inhibitors; 410,000 compounds, 0.12% hits; note: % is set by controls: 0 for no effect and ±100 for the full control effect; nearly all actives have a fitted effect of over 50% in size
#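 Glycolytic pyruvate kinase of T. brucei was incubated with substrate, test compound and 130 uM ADP for 45 minutes at room temperature. Luminescent Kinase-Glo Plus signal was measured after 10 minutes.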
# Sm TGR inh = S. mansoni TGR enzyme inhibition. Q962Y6. purified TGR, DTNB reduction, TNB absorbance 405 nm. Potency, µM (highest dose often 114 µM), for the others: top-dose activity change, negative = inhibition, actives largely listed as inhibitors. 360,000 compounds, 3% hits; note: % is set by controls: 0 for no effect and ±100 for the full control effect; nearly all actives have a fitted effect of over 60% in size
#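 Kinetic colorimetric format: TGR-catalysed, NADPH-driven DTNB reduction monitored via TNB absorbance. Enzyme dispensed at 20 nM; compound exposure 15 min at room temperature before reaction start.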
# RE007 growth inh = less growth of the S. pombe RE007 Vpr strain. S. pombe RE007 Vpr strain, BacTiter-Glo ATP luminescence, 24 h. AID 651644. 360,000 compounds, 0.21% hits. Potency, µM (top dose mostly 92.2 µM), for inactives: at the top dose activity change, negative = less growth, most hits filed as inhibitors; active = well fitted falling curve with a large enough effect; inconclusive = small, poorly fitted or top-dose-only effect; inactive = no such curve, though single readings can be large or run the other way; note: % is set by controls: 0 for no effect and ±100 for the full control effect; nearly all actives have a fitted effect of over 50% in size
#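 Fission yeast strain RE007, carrying one chromosomally integrated HIV-1 vpr copy, was seeded at OD 0.01 in PMG+AL medium with 23 nL pinned compound. After 24 h at 30 °C and 99% humidity, viability was read by BacTiter-Glo luminescence.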
# * hit, by the source's call; ? = inconclusive; / = no result given; [ ] = another dose, or the depositor's remark. The list is not random: actives were taken first. Their share in the collection is about 3.3%. Unless noted, calls come from the whole dose curve; as a rule, active = well fitted curve in the direction sought with a large enough effect; inconclusive = small, poorly fitted or top-dose-only effect, or another doubt; inactive = no such curve, though single readings can be large; an effect the other way counts as inactive or inconclusive. Potency is the fitted concentration of half-maximal effect.
SMILES,SARS PLpro yeast,AmpC inh no detg,AmpC inh detg,Tb PYK inh,Sm TGR inh,RE007 growth inh
COc1ccc(S(=O)(=O)Cc2ccc(C(=O)N3CC(C)CC(C)C3)o2)cc1 (stereo not given),2.5%,44.8%,?,-3.5%,?,-1.6%
COc1cccc(C(=O)NN2C(=O)C3C4C=CC(O4)C3C2=O)c1 (stereo not given),0.4%,-9.6%,-3.0%,-10.5%,20µM*,-2.6%
Cc1occc1C(=O)NCc1cccc(CNC(=O)c2ccoc2C)c1,-8.1%,-29.3%,-17.1%,-24.2%,39.8µM*,-5.9%
CSc1ccccc1NC(=O)CN(C)Cc1c(O)ccc2ccccc12,3.4%,-41.0%,-13.8%,-18.7%,0.794µM*,-20.4%
Cc1ccc2nc(-c3cccc(NC(=O)c4cccc5ccccc45)c3)oc2c1,/,/,0.2%,-4.6%,10.7%,/
Cc1ccc(-c2ccccc2NC(=O)CCl)o1,26.1%,-35.1%,1.0%,-1.3%,31.6µM*,-5.3%
COc1ccc(-c2ccc(NC(=O)c3ccco3)cc2)nn1,-1.4%,-21.3%,-14.4%,?,50.1µM*,?
COc1ccccc1/C=C1\SC(=S)N(CCC(=O)NNC(=O)c2ccccc2O)C1=O,4.3%,15.8µM*,-7.8%,1.7%,-4.9%,-7.9%
O=C(NCc1ccco1)c1c2c(nc3ccccc13)CCC2,10.3%,-22.5%,-12.6%,?,39.8µM*,-20.3%
COc1ccc(C(=O)NC(=S)Nc2ccc(S(=O)(=O)Nc3cc(C)on3)cc2)cc1OC,0.2%,-47.3%,3.9%,3.5%,17.8µM*,-13.4%
CCCN(CCC)CCCNC(=O)c1cc2c(=O)n(C)c3ccccc3c2s1,/,/,3.4%,-3.9%,10µM*,/
Cc1ccc(C)c(CSc2nnc3[nH]c(=O)cc(-c4ccccc4)n23)c1,/,/,-0.9%,-7.0%,-2.4%,/
CC(=O)c1ccc(NC(=O)Cn2c(=O)oc3cc(S(=O)(=O)N4CCCCC4)ccc32)cc1,/,/,11.8%,0.7%,1.9%,/
Cc1cccc(NC(=S)N/N=C2/CCCCc3ccccc32)c1,-47.2%,31.6µM*,-2.7%,-9.8%,-1.0%,-5.4%
CC(=O)c1ccc(NC(=O)c2ccc(S(=O)(=O)N3CCCC3)cc2)cc1,-6.4%,-39.0%,-4.1%,-3.8%,-5.6%,-4.4%
FC(F)(F)c1cccc(NC(=S)Nc2cccc(NC(=S)Nc3cccc(C(F)(F)F)c3)n2)c1,-0.3%,7.94µM*,-1.4%,-3.2%,-18.4%,-15.6%
COc1ccccc1CNc1ccc(N2CCCCC2)cc1,-14.9%,-29.1%,?,-15.2%,10µM*,-10.9%
CC(NC(=S)Nc1ccc(OC(F)F)cc1OC(F)F)C(C)(C)C (stereo not given),-9.0%,-6.2%,-14.9%,0.7%,-25.7%,0.9%
Cc1ccc(C2CC(c3ccccc3C)n3nc(N)nc3N2)cc1 (stereo not given),-14.1%,15.6%,?,2.1%,-18.8%,-0.7%
Cc1occc1-c1nnc(SCc2cc(=O)n3cc(Br)ccc3n2)n1C,2.3%,-6.1%,-1.5%,2.1%,44.7µM*,-15.6%
CCCCCCC(=O)N(O)C1CC(=O)N(c2ccc(F)cc2)C1=O (stereo not given),-6.4%,-29.1%,-7.8%,?,0.631µM*,6.31µM*
Cc1ccc(NC(=O)c2cccc(NC(=O)/C=C/c3ccco3)c2)cc1C,-20.0%,-55.5%,?,-22.0%,44.7µM*,?
CN(C)C(=O)CSc1nnc(-c2ccncc2)n1Cc1ccco1,-2.5%,-21.2%,2.4%,3.6%,56.1%,12.1%
Cc1ccccc1Nc1nc(N)nc(COC(=O)/C=C/c2ccco2)n1,-0.1%,-14.7%[11.4 µM],?,-10.0%,12.6µM*,2.7%
Cc1ccc(CN(C(=O)c2ccccc2C)C2CCS(=O)(=O)C2)o1 (stereo not given),4.1%,-26.3%,2.1%,-8.6%,-31.3%,0.5%
SMILES,SARS PLpro yeast,AmpC inh no detg,AmpC inh detg,Tb PYK inh,Sm TGR inh,RE007 growth inh
Cc1cc(C)cc(Nc2nc3ccccc3nc2-n2nc(C)cc2C)c1,/,/,-4.6%,2.6%,1.3%,/
CCOC(=O)c1cnc(SC2CC(=O)N(c3ccccc3)C2=O)nc1N (stereo not given),-10.9%,-20.3%,-12.4%,-1.2%,-69.1%,13.2%
CCOc1ccc(NC(=O)Cn2c(=O)n(CC(=O)NCCc3ccccc3)c(=O)c3sccc32)cc1,/,/,20.8%,-2.1%,-4.1%,/
CCOC(=O)C1CCCN(C(=O)c2ccccc2NC(=O)c2nsc3ccccc23)C1 (stereo not given),/,/,16.8%,6.7%[15.4 µM],2.5%,/
CC(C)(C)C(=O)NC1(C(F)(F)F)C(=O)Nc2c1c(=O)[nH]c(=O)n2-c1ccccc1 (stereo not given),/,/,7.5%,-9.9%,?,/
CCOc1ccc(CCNC(=O)Cn2nc(C)n3c(cc4occc43)c2=O)cc1OCC,/,/,21.4%,-1.1%,-3.2%,/
Nc1c(N(Cc2ccco2)C(=O)c2ccc(Cl)cc2)c(=O)[nH]c(=O)n1Cc1ccccc1,1.3%,-18.5%,-1.4%,-5.0%,-28.5%,-9.6%
CC1(C)CC(NC(=S)Nc2ccc([N+](=O)[O-])cc2)CC(C)(C)N1,0.1%,-19.4%,6.8%,-3.0%,50.1µM*,-0.1%
COC(=O)C1=C(C)NC(C)=C(C(=O)OC)C1c1ccc(-c2cccc(Cl)c2Cl)o1,8.0%,-56.8%,7.1%,-9.6%,?,4.2%
COc1ccccc1CN(Cc1cc2c(C)ccc(C)c2[nH]c1=O)Cc1nnnn1Cc1ccco1,0.3%,-6.1%,3.5%,0.0%,44.7µM*,-8.6%
COC(=O)C1=C(C)NC(C)=C(C(=O)OC)C1c1ccc(-c2cc(Cl)ccc2Cl)o1,-4.5%,-42.7%,8.6%,-7.9%,-33.6%,2.8%
O=C(N/N=C/c1c(O)n(-c2ccc(Cl)cn2)c(=O)c2ccccc12)C1CC1,-5.5%,-25.9%,-9.9%,0.7%,-9.7%,6.7%
Cc1ccc2c(c1)N/C(=C(\C=C(/Cl)[N+](=O)[O-])[N+](=O)[O-])N2,-11.5%,-27.7%,5.9%,/,8.91µM*,/
CCCc1cc(-c2n[nH]c(=S)n2C(C)c2ccccc2)cs1 (stereo not given),22.4µM*,-31.1%,-2.7%,-41.0%,-1.5%,4.1%
CS(=O)(=O)N1N=C(c2ccco2)CC1c1ccco1 (stereo not given),-1.0%,-13.4%,?,2.5%,20µM*,-2.1%
COc1ccccc1N(O)C1CC(=O)N(c2ccc(Br)cc2)C1=O (stereo not given),-20.5%,?,?,-17.9%,2.82µM*,-13.2%
CN1Cc2cccnc2N(C)Cc2cc(Cl)ccc21,24.0%,-11.7%,-12.7%,1.0%,6.6%,-26.2%
CC(=O)Nc1cc2c(=O)n(Cc3ccccc3)c(C)nc2cc1N1CCOCC1,1.8%,-8.8%,-15.5%,-3.0%,6.31µM*,6.8%
Cc1c(I)c(=O)n(-c2ccccc2)n1C,/,/,/,-4.4%,/,/

# Screens deposited in PubChem by National Center for Advancing Translational Sciences (NCATS).
